PMC4552634, “A New Set of Chemical Starting Points with Plasmodium falciparum Transmission-Blocking Potential for Antimalarial Drug Discovery” (PLoS ONE, 2015)
Where two headings read alike, the source gives them in different places. Out of some 13,000 compounds screened, about 3,200 (25%) showed an effect of 50% or more. The list shows a part of the results.

Tested on: P. falciparum stage V gametocytes
Design: BacTiter-Glo ATP luminescence viability of purified stage V gametocytes in 384-well plates, per cent inhibition versus DMSO
Conditions: 48 h, 5 µM, inhibitor

## Cc1ccc(S(=O)(=O)N2CCN(C(=O)c3cc(-c4ccccc4)n[nH]3)CC2)cc1 [TCMDC-124401]
  % Inhibition: -51.82%

## COc1ccccc1N1CCN(c2cccc3c2nc(-c2cncc(C#N)c2)n3CCNCc2ccccc2)CC1 [TCMDC-133412]
  % Inhibition: -37.42%

## CCn1c(-c2nonc2N)nc2c(-c3ccccc3)ncc(OCCCNCCCN3CCOCC3)c21 [TCMDC-135858]
  % Inhibition: 109%

## Cc1cc(S(=O)(=O)N2CCCCC(c3ccc(C(F)(F)F)cc3)=N2)c(Cl)cc1Cl [TCMDC-134540]
  % Inhibition: -43.69%

## CCOc1cc(Cc2cnc(N)nc2N)cc(OC)c1OC [TCMDC-137664]
  % Inhibition: -4.101%

## O=S(=O)(Nc1ccc2nccc(N3CCNCC3)c2c1)c1ccc(-c2ccccc2)cc1 [TCMDC-139546]
  % Inhibition: 12.57%

## CN(C)CCNC(=O)NC1CN(c2ncnc3cc(-c4ccccc4)sc23)C1 [TCMDC-134388]
  % Inhibition: -2.865%

## O=C(Nc1ccc(F)c(C(F)(F)F)c1)NC1CCN(CCCCCNC(=O)C2CC2c2ccc(Cl)c(Cl)c2)CC1 (stereo not drawn) [TCMDC-136259]
  % Inhibition: 97.75%

## O=C(Cn1c(CCc2cccc(F)c2F)nc(=O)c2cccnc21)N(Cc1ccc(-c2ccc(C(F)(F)F)cc2)cc1)C1CCN(C2CCSCC2)CC1 [TCMDC-136559]
  % Inhibition: 46.52%

## Cc1nc(N)nc(N)c1CCCOc1cccc(Cl)c1 [TCMDC-138067]
  % Inhibition: -4.32%

## O=C(Nc1ccc(-c2nc3ccccc3[nH]2)cc1)C1CCN(Cc2ccc(F)cc2)CC1 [TCMDC-124680]
  % Inhibition: 4.478%

## Cc1cc(NCCC(=O)NCCOc2ccccc2)nc(Nc2ccccc2)n1 [TCMDC-134732]
  % Inhibition: 39.63%

## Cc1sc2nc(CSc3ccccc3)nc(N3CCN(CC(=O)NC4CC4)CC3)c2c1C [TCMDC-125266]
  % Inhibition: 47.29%

## COC(=O)c1ccc(CC(C)NCC(O)c2cccc(C(F)(F)F)c2)cc1 (stereo not shown) [TCMDC-131438]
% Inhibition
  % Inhibition: 6.787%

## CCCCOC(=O)C1=C(C)NC2=C(C(=O)CCC2)C1c1ccc(OC)c(Br)c1 (stereo not shown) [TCMDC-124210]
  % Inhibition: -70.69%

## N#Cc1c(F)cc(N2CCC(NCC[C@H](N)Cc3ccc(F)c(F)c3)CC2)cc1F [TCMDC-132121]
  % Inhibition: 103.9%

## CC(C)n1ncc2c(C(=O)N3CCCC4CCCCC43)cc(C3CC3)nc21 (stereo not shown) [TCMDC-125305]
  % Inhibition: -1.205%

## CCOC(=O)CCCOc1cc(Cc2cnc(N)nc2N)cc(OC)c1OC [TCMDC-137356]
  % Inhibition: 44.1%

## c1ccc2c(c1)ncn2-c1ccnc(Nc2ccncc2)n1 [TCMDC-138908]
  % Inhibition: 15.51%

## COc1ccc(-c2cccc(NC(=O)c3ccc(Cl)cc3)c2)cc1CN1CCCC1 [TCMDC-132604]
  % Inhibition: 46.68%

## CC1(C)N=C(N)N=C(N)N1O [TCMDC-131576]
  % Inhibition: -2.875%

## Cc1cccc2[nH]c(-c3ccc(-c4ccc(CNCc5ccc(CN)cc5)cc4)cc3)nc12 [TCMDC-132813]
  % Inhibition: 65.29%

## COc1cc2nc(N3CCC(CNC(=O)c4cccc5cccnc45)CC3)nc(N)c2cc1OC [TCMDC-138181]
  % Inhibition: 14.63%

## COC(=O)c1ccc(C[C@@H](C)NC[C@H](O)c2cccc(C(F)(F)F)c2)cc1 [TCMDC-131475]
% Inhibition
  % Inhibition: 15.4%

## CCNc1cc(C(=O)N[C@@H](Cc2ccccc2)[C@H](O)CNC2(CCC(C)C)CC2)cc(N2CCCCS2(=O)=O)c1 [TCMDC-135245]
  % Inhibition: 4.245%

## Cc1cccnc1Nc1nc(-c2ccccn2)cs1 [TCMDC-125846]
  % Inhibition: 115%

## COc1cc(N(C)Cc2cnc3nc(N)nc(N)c3n2)cc(OC)c1OC [TCMDC-137363]
  % Inhibition: 43.25%

## CCc1ccc(CN2CCC(CN(C(=O)c3ccccc3)c3ccc(Cl)cc3)CC2)cc1 [TCMDC-135382]
  % Inhibition: 136.1%

## CCCCCCC(C)c1cc(O)c2c(c1)OC(=O)CC2(CC)c1ccccn1 (stereo not shown) [TCMDC-131681]
  % Inhibition: -3.085%

## CC(C)C1=C[C@H]2C[C@]3(C4OCCO4)[C@@H]4CC[C@@H](C)[C@H]4C[C@@]2(C(=O)OCC2COCO2)[C@]13C(=O)OC(c1ccccc1)c1ccccc1 (stereo partly shown) [TCMDC-131949]
  % Inhibition: -14.13%

## Cc1nc(C)n(CC(=O)Nc2cccc(-c3cccc(-c4nc5ccc(C(F)(F)F)cc5[nH]4)c3)c2)n1 [TCMDC-137134]
  % Inhibition: -7.323%

## O=S(=O)(c1cc(Cl)ccc1Cl)N1CCCCC(c2ccc(C(F)(F)F)cc2)=N1 [TCMDC-134538]
  % Inhibition: -6.074%

## Cc1nn(CC(O)Cn2c3ccc(Br)cc3c3cc(Br)ccc32)c(C)c1Br (stereo not shown) [TCMDC-124164]
  % Inhibition: 72.64%

## O=C(/C=C/c1ccc(CNCCN2CCOCC2)cc1)NCCc1ccccc1 [TCMDC-140901]
  % Inhibition: -18.05%

## COC(=O)c1ccc(C[C@@H](C)NC[C@H](O)c2cccc(C(F)(F)F)c2)cc1 [TCMDC-131458]
% Inhibition
  % Inhibition: 35.35%

## COc1ccc(NC(=O)c2cc(-c3ccc(NC(C)=O)cc3)cnc2N)cc1 [TCMDC-135658]
  % Inhibition: 32%

## COc1ccc(C(=O)Nc2ccc(-c3nc4ccc(C)cc4[nH]3)cc2)cc1OC [TCMDC-124358]
  % Inhibition: 77.27%

## CC(C)N1CCC(N(Cc2ccc(-c3ccc(C(F)(F)F)cc3)cc2)C(=O)CCCn2c(CCc3cccc(F)c3F)nc(=O)c3ccccc32)CC1 [TCMDC-141316]
  % Inhibition: 88.07%

## O=C(Nc1cccc(-c2ccc(CN3CCCC3)cc2)c1)c1cccc(Cl)c1 [TCMDC-132643]
  % Inhibition: 24.88%

## CC(C)(C)c1ccc(CN2CCC(NC(=O)c3cc(-c4cccc(C(F)(F)F)c4)cs3)C2)cc1 (stereo not drawn) [TCMDC-134475]
  % Inhibition: 53.3%

## CCCCCCNC(=O)C1Cc2c([nH]c3ccc(C)cc23)C2(CCN(CCc3ccccc3)CC2)N1 (stereo not shown) [TCMDC-141092]
  % Inhibition: -44.59%

## CC(C)CNCc1cccc(-c2ccc(CNc3ccc(C(=O)c4ccccc4)cc3)cc2)c1 [TCMDC-140728]
  % Inhibition: 10.94%

## Cc1ccc(Nc2nc(-c3ccccn3)cs2)nc1 [TCMDC-125854]
  % Inhibition: 98.08%
